From PubChem BioAssay (NCATS)
Results filed as inconclusive are left out. Activity calls are given as the source filed them. The call rests on the fitted dose curve; in most records, active means well fitted inhibition curve with a large enough effect; inconclusive means small, poorly fitted or top-dose-only effect; inactive means no such curve, though single readings can be large or run the other way.

assay: S16 Schwann cell PMP22 intronic element firefly luciferase assay (AID 624032); conditions: S16 rat Schwann cells, PMP22 element FLuc, 24 h; series mostly up to 57.5 µM; activity change, negative = inhibition: at the top concentration; further: nearly all actives have a fitted effect of over 30% in size
Text: Charcot-Marie-Tooth-Association [CMTA]
National Center for Advancing Translational Sciences [NCATS]
Charcot-Marie-Tooth (CMT) disease was first characterized by Jean-Martin Charcot and Pierre Marie in France and, independently, by Howard Henry Tooth in England in 1886. CMT is one of the most common inherited neurological diseases, affecting approximately 1 in 2,500 Americans. […] The most prevalent type of CMT is known as CMT1A and caused by a duplication of the PMP22 gene which leads to over-expression of this protein. PMP22 is a glycosylated intrinsic membrane protein accounting for 2-5% of the myelin protein content, and its over-expression results in demyelination and subsequently axonal loss.
A pair of cellular transcription-based assays was developed in the S16 rat Schwann cell lines (Hai, M., et al., 2002) stably transfected with orthogonal reporters - firefly luciferase (Fluc) and beta-lactamase (beta-Lac) - whose expression is driven by an intronic regulatory element of the PMP22 gene (Jones, E.A., et al., 2011) to recapitulate endogenous expression of PMP22. The current assay employs Fluc to report on PMP22 expression. A comprehensive library of approved drugs, the NCGC Pharmaceutical Collection (Huang, R., et al., 2011), was screened in the cross-validating platform of the orthogonal reporter assays to identify drug modulators inhibitory towards PMP22 expression.
A set of counter-screens was devised to address non-specific activity of the library. An ATP-dependent CellTiter-Glo assay (developed by Promega Corp) was utilized to control cell viability. In addition, biochemical Fluc enzyme assay was performed to assess direct inhibition of the Fluc enzymatic activity.
Hai, M., Muja, N., DeVries, G.H., Quarles, R.H. and Patel, P.I. Comparative analysis of Schwann cell lines as model systems for myelin gene transcription studies. J Neurosci Res, 2002. 69(4): pp 497-508
Huang, R., Southall, N., Wang, Y., Yasgar A., Shinn P., Jadhav, A. , Nguyen, D.-T. and Austin, C.P., The NCGC pharmaceutical collection: a comprehensive resource of clinically approved drugs enabling repurposing and chemical genomics. Sci Transl Med, 2011. 3(80): p. 80ps16.
S16 Schwann cell PMP22 intronic element firefly luciferase assay
The FLuc-expressing S16 cells were seeded in white solid 1536-well plates at between 500-750 cells/4uL in DMEM medium containing 10% FBS, w/o phenol red. After overnight incubation at 37 degree Celsius/5% C02, 23 nL of compounds or DMSO were delivered to each well using a pin tool, followed by 24h-incubation at 37 degree Celsius/5% C02. Then 4 uL ONE-Glo luminescent substrate mix (Promega) was added to each well. Luminescence was measured on a ViewLux plate reader (Perkin Elmer). The % activity was determined by normalizing to the average readings of PTC124 (a positive control) - treated cells relative to DMSO-treated cells (0% Activity). The concentration-effect curves were then classified based on curve quality (r2), response magnitude and degree of measured activity.
Potency means the concentration at half of the fitted maximal effect.

SMILES	activity change, negative = inhibition	Potency
O=S1(=O)c2cccc3cccc(c23)N1CCCN1CCN(c2ccc(F)cc2)CC1	-11.1% (inactive)	–
Nc1ccc(/C=C/c2ccc(N)cc2S(=O)(=O)O)c(S(=O)(=O)O)c1	32.2% (inactive)	–
Cc1ccc(O)c2ncccc12	-39.9% (inactive)	–
COc1ccc(C2C(=O)c3ccccc3C2=O)cc1	8.11% (inactive)	–
CCCCCCCCCCCCCCCCCC(=O)OCC(O)CO (stereo not given)	-7.16% (inactive)	–
Oc1c(I)cc(Cl)c2cccnc12	–	11.4 µM (active)
COc1ccc(CN2CCN(C(c3ccc(F)cc3)c3ccc(F)cc3)CC2)c(OC)c1OC	–	10.2 µM (active)
Cc1c(N(C)CS(=O)(=O)O)c(=O)n(-c2ccccc2)n1C	6.84% [at 25.7 µM] (inactive)	–
C[C@H]1C[C@H]2[C@@H]3CCC4=CC(=O)C=C[C@]4(C)[C@@]3(Cl)[C@@H](O)C[C@]2(C)[C@@]1(O)C(=O)CO	30.8% (inactive)	–
Cc1ncc(CSSCc2cnc(C)c(O)c2CO)c(CO)c1O	2.87% (inactive)	–
Cc1ccc(C(=O)C(C)CN2CCCCC2)cc1 (stereo not given)	30.5% (inactive)	–
C[C@]12CC[C@@H]3c4ccc(O)cc4CC[C@H]3[C@@H]1CC[C@@H]2O	-18.9% (inactive)	–
CC(=O)N(O)CCCCCNC(=O)CCC(=O)N(O)CCCCCNC(=O)CCC(=O)N(O)CCCCCN	-32% [at 25.7 µM] (inactive)	–
CCC(C(=O)OCCN(CC)CC)c1ccccc1 (stereo not given)	-1.46% (inactive)	–
CN(C)/N=N/c1nc[nH]c1C(N)=O	2.97% (inactive)	–
CCN(CC)CCOC(=O)C(c1ccccc1)C1CCCCC1 (stereo not given)	26.4% (inactive)	–
CC(=O)OCC(=O)[C@@]1(OC(C)=O)[C@@H](C)C[C@H]2[C@@H]3C[C@H](F)C4=CC(=O)C=C[C@]4(C)[C@@]3(F)[C@@H](O)C[C@@]21C	2.47% (inactive)	–
Oc1c(Cl)cc(Cl)cc1Sc1cc(Cl)cc(Cl)c1O	–	18.1 µM (active)
O=c1ccc2ccccc2o1	7.8% (inactive)	–
CCCCCC=CCC=CCCCCCCCC(=O)OCC	3.38% (inactive)	–

SMILES	activity change, negative = inhibition	Potency
CCCCC1=NC2(CCCC2)C(=O)N1Cc1ccc(-c2ccccc2-c2nn[nH]n2)cc1	26.4% (inactive)	–
OC(CCN1CCCCC1)(c1ccccc1)c1ccccc1	-4.39% (inactive)	–
CCOC(=O)c1cccc(N)c1	35.5% (inactive)	–
COc1ccc(CCN2CCC(Nc3nc4ccccc4n3Cc3ccc(F)cc3)CC2)cc1	–	20.3 µM (active)
Cc1cc(O)c(C(C)C)cc1Cl	21.9% (inactive)	–
NCCc1ccn[nH]1	-7.77% [at 25.7 µM] (inactive)	–
CC(=O)OCC(=O)NCCCOc1cccc(CN2CCCCC2)c1	-2.25% (inactive)	–
CCCOC(C(=O)OC1CCN(C)CC1)(c1ccccc1)c1ccccc1	51.7% (inactive)	–
CN(C)CCOc1ccccc1Cc1ccccc1	62.9% (inactive)	–
CCN(CC)CCNC(=O)COc1ccc(Cl)cc1	-10.3% (inactive)	–
Cc1c(F)c(N2CCNC(C)C2)cc2c1c(=O)c(C(=O)O)cn2C1CC1 (stereo not given)	1.56% (inactive)	–
C1CCc2nnnn2CC1	4.35% (inactive)	–
CC1(C)CCC(NC(=O)[C@@H](N)CCC(=O)O)CC1	23.4% (inactive)	–
CN1CCN(C(c2ccccc2)c2ccccc2)CC1	-5.45% [at 25.7 µM] (inactive)	–
C[C@@H]1CN(CCCn2c3ccccc3c3ccccc32)C[C@H](C)N1	–	36.1 µM (active)
CC(C)COC(=O)OCN1C(=O)CN(CCN2CC(=O)N(COC(=O)OCC(C)C)C(=O)C2)CC1=O	14% (inactive)	–
O=C(Nc1ccc(Cl)c(Cl)c1)C1CC1	11.3% (inactive)	–
CNCCC(Oc1ccccc1C)c1ccccc1 (stereo not given)	11.5% (inactive)	–
CCC(=O)c1c(O)cc(O)cc1O	-3.37% (inactive)	–
CCCn1c(=O)[nH]c(=O)c2[nH]cnc21	-22.9% (inactive)	–
